From PubChem BioAssay AID1159580 (chemical genetic matrix, 2015)
About 2,000 (36%) of roughly 5,500 compounds were called active. Another 18% or so got no clear call; they are omitted. No stated cut-off is given here; in the data, active means normalized growth mostly below about 0.91 (no sharp cut-off); inconclusive means no clear call, values can overlap the other calls; inactive means mostly above about 0.92. The list shows a part of the results.

Assay: chemical genetic growth profiling, strain panel (AID 1159580);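 further: tested at 20 µM; growth read once vehicle control cultures reached saturation at 30 °C; 1 = growth at the plate median or of vehicle wells; lower values mean less growth of the strain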
Conditions: growth OD

Measured: normalized growth

O=C1C=CC2=C3c4cc(O)c(O)cc4C[C@@]3(O)COC2=C1
inactive: S. cerevisiae deletion strains, locus YJR066W, strain TOR1, active compounds read low 0.935 | S. cerevisiae deletion strains, locus YKL009W, strain mrt4, active compounds read low 1.01 | S. cerevisiae deletion strains, locus YKL068W, active compounds read low 1.01 | S. cerevisiae deletion strains, locus YKL085W, strain MDH1 (second series), active compounds read low 1.01 | S. cerevisiae deletion strains, locus YKL085W, strain MDH1, active compounds read low 1.01 | S. cerevisiae deletion strains, locus YKL160W, strain elf1, active compounds read low 0.953 | S. cerevisiae deletion strains, locus YKR001C, strain vps1, active compounds read low 1.02 | S. cerevisiae deletion strains, locus YKR026C, strain gcn3, active compounds read low 0.983 | S. cerevisiae deletion strains, locus YKR091W, strain srl3, active compounds read low 0.97 | S. cerevisiae deletion strains, locus YLL001W, strain dnm1, active compounds read low 0.976 | S. cerevisiae deletion strains, locus YLL026W, active compounds read low 0.986 | S. cerevisiae deletion strains, locus YLL041C, strain sdh2, active compounds read low 0.976 | S. cerevisiae deletion strains, locus YLR027C, strain aat2, active compounds read low 0.979 | S. cerevisiae deletion strains, locus YLR039C, strain RIC1, active compounds read low 1.07 | S. cerevisiae deletion strains, locus YLR058C, strain SHM2, active compounds read low 0.997 | S. cerevisiae deletion strains, locus YLR102C, strain apc9, active compounds read low 0.992 | S. cerevisiae deletion strains, locus YLR113W, strain HOG1, active compounds read low 1.08 | S. cerevisiae deletion strains, locus YLR221C, strain rsa3, active compounds read low 0.991 | S. cerevisiae deletion strains, locus YLR258W, strain gsy2, active compounds read low 0.971 | S. cerevisiae deletion strains, locus YLR262C, strain YPT6 (second series), active compounds read low 0.976 | S. cerevisiae deletion strains, locus YLR262C, strain YPT6, active compounds read low 1.08 | S. cerevisiae deletion strains, locus YLR268W, strain sec22, active compounds read low 1.03 | S. cerevisiae deletion strains, locus YLR320W, strain mms22, active compounds read low 0.995 | S. cerevisiae deletion strains, locus YLR342W, strain FKS1, active compounds read low 0.985 | S. cerevisiae deletion strains, locus YLR357W, strain rsc2, active compounds read low 0.912 | S. cerevisiae deletion strains, locus YLR370C, strain arc18, active compounds read low 0.987 | S. cerevisiae deletion strains, locus YLR371W, strain rom2, active compounds read low 0.989 | S. cerevisiae deletion strains, locus YLR384C, strain iki3, active compounds read low 0.971 | S. cerevisiae deletion strains, locus YLR418C, strain cdc73, active compounds read low 0.991 | S. cerevisiae deletion strains, locus YML016C, strain PPZ1, active compounds read low 0.996 | S. cerevisiae deletion strains, locus YML032C, strain rad52, active compounds read low 1.02 | S. cerevisiae deletion strains, locus YML120C, strain ndi1, active compounds read low 0.983 | S. cerevisiae deletion strains, locus YML124C, strain tub3, active compounds read low 1 | S. cerevisiae deletion strains, locus YMR058W, strain fet3, active compounds read low 0.941 | S. cerevisiae deletion strains, locus YMR078C, strain ctf18, active compounds read low 0.996 | S. cerevisiae deletion strains, locus YMR125W, strain sto1, active compounds read low 0.954 | S. cerevisiae deletion strains, locus YMR129W, active compounds read low 1 | S. cerevisiae deletion strains, locus YMR205C, strain PFK2, active compounds read low 0.98 | S. cerevisiae deletion strains, locus YMR223W, strain ubp8, active compounds read low 0.975 | S. cerevisiae deletion strains, locus YMR231W, strain pep5, active compounds read low 0.957 | S. cerevisiae deletion strains, locus YMR307W, strain GAS1, active compounds read low 0.991 | S. cerevisiae deletion strains, locus YNL067W, strain RPL9B, active compounds read low 0.994 | S. cerevisiae deletion strains, locus YNL071W, strain lat1, active compounds read low 0.982 | S. cerevisiae deletion strains, locus YNL128W, strain TEP1, active compounds read low 0.998 | S. cerevisiae deletion strains, locus YNL153C, strain GIM3, active compounds read low 0.963 | S. cerevisiae deletion strains, locus YNL183C, strain NPR1, active compounds read low 0.971 | S. cerevisiae deletion strains, locus YNL209W, strain ssb2, active compounds read low 0.987 | S. cerevisiae deletion strains, locus YNL233W, strain BNI4, active compounds read low 0.992 | S. cerevisiae deletion strains, locus YNL248C, strain rpa49, active compounds read low 0.969 | S. cerevisiae deletion strains, locus YNL250W, strain rad50, active compounds read low 0.954 | S. cerevisiae deletion strains, locus YNL271C, strain bni1, active compounds read low 0.982 | S. cerevisiae deletion strains, locus YNL298W, strain CLA4, active compounds read low 0.996 | S. cerevisiae deletion strains, locus YNL307C, strain MCK1, active compounds read low 1 | S. cerevisiae deletion strains, locus YNL322C, strain KRE1 (second series), active compounds read low 0.971 | S. cerevisiae deletion strains, locus YNL322C, strain KRE1, active compounds read low 1.01 | S. cerevisiae deletion strains, locus YNR049C, strain mso1, active compounds read low 0.977 | S. cerevisiae deletion strains, locus YNR052C, strain pop2, active compounds read low 0.967 | S. cerevisiae deletion strains, locus YOL012C, strain htz1 0.978 | S. cerevisiae deletion strains, locus YOL147C, strain pex11, active compounds read low 0.998 | S. cerevisiae deletion strains, locus YOR001W, strain rrp6, active compounds read low 0.968 | S. cerevisiae deletion strains, locus YOR061W, strain CKA2, active compounds read low 1.01 | S. cerevisiae deletion strains, locus YOR069W, strain VPS5, active compounds read low 0.993 | S. cerevisiae deletion strains, locus YOR070C, strain gyp1, active compounds read low 0.967 | S. cerevisiae deletion strains, locus YOR080W, strain dia2, active compounds read low 0.979 | S. cerevisiae deletion strains, locus YOR083W, strain WHI5, active compounds read low 0.959 | S. cerevisiae deletion strains, locus YOR106W, strain vam3, active compounds read low 0.931 | S. cerevisiae deletion strains, locus YOR136W, strain idh2, active compounds read low 0.998 | S. cerevisiae deletion strains, locus YOR144C, strain elg1, active compounds read low 1.01 | S. cerevisiae deletion strains, locus YOR184W, strain ser1, active compounds read low 1.08 | S. cerevisiae deletion strains, locus YOR231W, strain MKK1, active compounds read low 1.02 | S. cerevisiae deletion strains, locus YOR265W, strain rbl2, active compounds read low 0.986 | S. cerevisiae deletion strains, locus YOR270C, strain vph1, active compounds read low 1.01 | S. cerevisiae deletion strains, locus YOR290C, strain snf2, active compounds read low 0.946 | S. cerevisiae deletion strains, locus YOR316C, strain cot1, active compounds read low 1 | S. cerevisiae deletion strains, locus YPL051W, strain arl3, active compounds read low 0.968 | S. cerevisiae deletion strains, locus YPL055C, strain LGE1, active compounds read low 1.04 | S. cerevisiae deletion strains, locus YPL078C, strain atp4, active compounds read low 0.992 | S. cerevisiae deletion strains, locus YPL106C, strain sse1, active compounds read low 0.944 | S. cerevisiae deletion strains, locus YPL240C, strain hsp82, active compounds read low 0.99 | S. cerevisiae deletion strains, locus YPL241C, strain CIN2, active compounds read low 1.01 | S. cerevisiae deletion strains, locus YPL256C, strain CLN2, active compounds read low 1 | S. cerevisiae deletion strains, locus YPR119W, strain clb2, active compounds read low 0.996 | S. cerevisiae deletion strains, locus YPR141C, strain kar3, active compounds read low 0.993 | S. cerevisiae deletion strains, locus YPR163C, strain tif3, active compounds read low 1 | S. cerevisiae deletion strains, locus YPR167C, strain met16, active compounds read low 0.978 | S. cerevisiae deletion strains, strain wtn01, active compounds read low 1.03 | S. cerevisiae strains, strain wild type, active compounds read low 1.03
